Our source for the growth values is PubChem BioAssay (NCI).

Each structure is given as a SMILES string. The panel holds about 83,000 compounds, 20% with a hit somewhere; the sample as a whole holds those more often.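 Single-concentration screen, 48 h exposure, 96-well plates. Endpoint: percent growth. Below 10 = active.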 Values without a mark were called inactive. The source made the active and inactive calls.

The test system of the test is SK-MEL-2 melanoma. In words: NCI-60 one-dose screen, 48 h (100 = growth as untreated, 0 = no growth, -100 = all killed). Particulars: 10 µM unless noted.
On to `c1ccc(Cn2cnc3ccc(-c4nc(-c5ccc6c(c5)ncn6C5CCCCC5)cn5ccnc45)cc32)cc1`, for which the growth was -36.7% (active).
As for `N/C(=N\C(N)=N\c1nc2ccccc2s1)c1cccc(Cl)c1`, the growth was 100%.
The result for `O=C(Cc1ccccc1)NNc1nc(Cl)nc(N2CCN(C(c3ccccc3)c3ccccc3)CC2)n1` reads 99.8%; that for `CCN(CC)c1ccc(C(=O)c2ccccc2)cc1`, 96.3%.
For `O=C(Nc1ncc(Cc2cc(Cl)ccc2Cl)s1)c1cccs1`, the growth was 50.5%.
For `COc1cc(C2C3CC4CCCC[C@H]4N3[C@@]3(C(=O)Nc4cc(Cl)ccc43)C2C(=O)c2nc3ccccc3[nH]2)cc(OC)c1OC` (some centres undefined), the growth was 80.5%.
As for `CC(=O)[C@@H]1CC[C@]2(C(N)=O)CC[C@]3(C)[C@H](CC[C@@H]4[C@@]5(C)CCCNC(C)(C)[C@@H]5CC[C@]43C)[C@@H]12`, the growth is 86.2%.
`Cc1cccc(C)c1N=c1oc2ccc(Cl)cc2nc1-c1ccccc1O`: the growth was 85.7%.
`O=S(=O)(NCCCNc1nccc(-c2c(-c3cccc(O)c3)nc3occn23)n1)c1ccc(Cl)cc1`: the growth is 52.5%.
The result for `N#C/C(=C\c1ccc([N+](=O)[O-])s1)c1nc2cc(Br)ccc2s1` reads -41.1% (active); that for `Oc1ccc(C(c2ccc(O)cc2)c2ccc(Br)cn2)cc1`, 31.6%.
`Cc1nc2sccn2c1-c1cn2ccsc2n1`: the growth is 98%.
Regarding `CCOC(=O)/C(C#N)=C1/NNC(=Nc2cccnc2)S1`, the growth was 107%.
With `O=S(=O)(NCCCNc1nccc(-c2c(-c3cccc(F)c3)nc3sccn23)n1)c1cccc2ccccc12`, the growth is 47.8%.
